About 21,000 targets were measured; listed, in parts, are those with the largest changes and a random draw of the rest.
Compound: Cc1cc(ccc1-c1ccccc1)C(=O)N1CCCN(CC1)C(=O)CCl [compound 10]
Test: probe-labelled cysteine peptide fold change vs DMSO (competition) (log2 fold change); higher = less target engagement (more negative = stronger competition)
Settings: THP-1, incubation time: 4 h
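Further: competitive profiling in live THP-1 cells: cysteine peptides tagged with an iodoacetamide desthiobiotin (IA-DTB) probe, intensity after compound treatment relative to DMSO-treated cells.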

CRTAP_O75718_273_DFYLSIADHYVEVLECK (UniProt O75718)
UniProt O75718, sequence (O75718 whole entry, looked up): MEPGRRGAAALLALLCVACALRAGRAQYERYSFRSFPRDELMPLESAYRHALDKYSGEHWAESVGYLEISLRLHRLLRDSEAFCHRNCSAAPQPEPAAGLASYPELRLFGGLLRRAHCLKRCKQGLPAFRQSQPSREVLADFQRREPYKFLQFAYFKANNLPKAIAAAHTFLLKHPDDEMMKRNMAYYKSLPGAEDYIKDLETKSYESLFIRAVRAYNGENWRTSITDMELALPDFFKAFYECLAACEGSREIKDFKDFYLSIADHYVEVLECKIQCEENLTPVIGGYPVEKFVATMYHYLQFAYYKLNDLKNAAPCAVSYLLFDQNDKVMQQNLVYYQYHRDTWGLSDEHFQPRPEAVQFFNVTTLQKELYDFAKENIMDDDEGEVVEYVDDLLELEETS
probe-labelled cysteine peptide fold change (10 µM): -0.146 | probe-labelled cysteine peptide fold change (50 µM): 1.08

DHX16_O60231_932_VEVGLSSCQGDYIR (UniProt O60231)
probe-labelled cysteine peptide fold change (10 µM): -0.184 | probe-labelled cysteine peptide fold change (50 µM): 0.119

COLGALT1_Q8NBJ5_283_QAEVQMYVCNK (UniProt Q8NBJ5)
probe-labelled cysteine peptide fold change (10 µM): 0.265 | probe-labelled cysteine peptide fold change (50 µM): 0.751

DDAH2_O95865_11_CSHALIR (UniProt O95865)
probe-labelled cysteine peptide fold change (10 µM): 0.0326 | probe-labelled cysteine peptide fold change (50 µM): 0.0102

DNMT1_P26358_353+356_CIQCGQYLDDPDLK (UniProt P26358)
probe-labelled cysteine peptide fold change (10 µM): 0.138 | probe-labelled cysteine peptide fold change (50 µM): -0.0723

DCXR_Q7Z4W1_58_ECPGIEPVCVDLGDWEATER (UniProt Q7Z4W1)
probe-labelled cysteine peptide fold change (10 µM): 0.125 | probe-labelled cysteine peptide fold change (50 µM): 0.231

DDX5_P17844_191_ELAQQVQQVAAEYCR (UniProt P17844)
probe-labelled cysteine peptide fold change (10 µM): 0.115 | probe-labelled cysteine peptide fold change (50 µM): -0.161

DDX27_Q96GQ7_248_ACIPVGLLGK (UniProt Q96GQ7)
probe-labelled cysteine peptide fold change (10 µM): 0.238 | probe-labelled cysteine peptide fold change (50 µM): -0.122

DIAPH2_O60879_775_NEYDDLCEPEQFGVVMSSVK (UniProt O60879)
UniProt O60879, sequence (O60879 whole entry, looked up): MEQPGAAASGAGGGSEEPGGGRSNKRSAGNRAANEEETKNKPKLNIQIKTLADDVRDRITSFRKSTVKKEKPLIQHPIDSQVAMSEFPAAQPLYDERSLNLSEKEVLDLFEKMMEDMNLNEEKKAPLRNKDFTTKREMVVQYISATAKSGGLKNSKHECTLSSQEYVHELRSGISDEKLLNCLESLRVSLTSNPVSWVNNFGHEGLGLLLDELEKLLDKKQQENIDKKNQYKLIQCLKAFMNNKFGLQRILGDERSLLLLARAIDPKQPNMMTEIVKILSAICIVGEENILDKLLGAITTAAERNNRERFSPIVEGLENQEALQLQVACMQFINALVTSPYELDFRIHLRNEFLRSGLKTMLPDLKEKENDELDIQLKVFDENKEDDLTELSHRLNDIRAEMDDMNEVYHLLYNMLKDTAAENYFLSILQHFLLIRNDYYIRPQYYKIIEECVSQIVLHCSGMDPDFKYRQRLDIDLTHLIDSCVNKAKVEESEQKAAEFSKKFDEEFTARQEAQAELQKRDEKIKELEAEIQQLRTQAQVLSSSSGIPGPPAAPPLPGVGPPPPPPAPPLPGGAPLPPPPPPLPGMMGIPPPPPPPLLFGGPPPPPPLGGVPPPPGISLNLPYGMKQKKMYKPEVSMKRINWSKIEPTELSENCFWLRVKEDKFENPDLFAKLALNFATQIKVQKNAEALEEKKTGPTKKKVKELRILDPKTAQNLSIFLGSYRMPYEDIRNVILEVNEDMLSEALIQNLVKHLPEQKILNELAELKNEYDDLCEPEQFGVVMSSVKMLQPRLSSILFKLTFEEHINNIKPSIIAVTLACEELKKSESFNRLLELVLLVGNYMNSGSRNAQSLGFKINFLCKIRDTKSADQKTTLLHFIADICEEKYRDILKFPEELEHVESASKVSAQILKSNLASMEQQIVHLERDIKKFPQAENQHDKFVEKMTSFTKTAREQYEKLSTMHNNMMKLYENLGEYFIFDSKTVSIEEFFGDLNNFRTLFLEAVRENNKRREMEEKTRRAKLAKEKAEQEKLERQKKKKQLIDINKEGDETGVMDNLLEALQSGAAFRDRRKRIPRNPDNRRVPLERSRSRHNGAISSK
probe-labelled cysteine peptide fold change (10 µM): -0.117 | probe-labelled cysteine peptide fold change (50 µM): 0.261

CTNNB1_P35222_466_AGDREDITEPAICALR (UniProt P35222)
probe-labelled cysteine peptide fold change (10 µM): 0.16 | probe-labelled cysteine peptide fold change (50 µM): 1.07

CORO1A_P31146_332_GLEVNKCEIAR (UniProt P31146)
UniProt P31146, sequence (P31146 whole entry, looked up): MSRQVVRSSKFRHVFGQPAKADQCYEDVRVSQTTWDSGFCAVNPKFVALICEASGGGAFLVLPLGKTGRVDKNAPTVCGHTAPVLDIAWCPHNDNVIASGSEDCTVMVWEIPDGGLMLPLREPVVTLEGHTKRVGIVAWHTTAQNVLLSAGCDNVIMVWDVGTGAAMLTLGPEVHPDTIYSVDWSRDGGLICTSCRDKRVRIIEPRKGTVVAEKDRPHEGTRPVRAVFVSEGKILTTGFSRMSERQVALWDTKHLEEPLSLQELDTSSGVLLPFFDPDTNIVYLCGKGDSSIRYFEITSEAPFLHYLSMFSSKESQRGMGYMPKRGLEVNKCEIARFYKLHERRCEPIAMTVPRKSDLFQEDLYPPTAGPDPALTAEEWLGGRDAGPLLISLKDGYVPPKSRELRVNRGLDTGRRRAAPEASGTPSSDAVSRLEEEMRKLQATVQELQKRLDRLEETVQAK
probe-labelled cysteine peptide fold change (10 µM): -0.447 | probe-labelled cysteine peptide fold change (50 µM): -1.1

DENND4B_O75064_652_HAALEFFDSCVEK (UniProt O75064)
probe-labelled cysteine peptide fold change (10 µM): 0.0262 | probe-labelled cysteine peptide fold change (50 µM): 0.235

DHX9_Q08211_1099_LQISHEAAACITGLR (UniProt Q08211)
probe-labelled cysteine peptide fold change (10 µM): 0.136 | probe-labelled cysteine peptide fold change (50 µM): 0.171

DIAPH1_O60610_1227_KAGCAVTSLLASELTK (UniProt O60610)
probe-labelled cysteine peptide fold change (10 µM): -0.218 | probe-labelled cysteine peptide fold change (50 µM): -1.27

DDX46_Q7L014_646_ASYPCMSLHGGIDQYDR (UniProt Q7L014)
UniProt Q7L014, sequence (Q7L014 whole entry, looked up): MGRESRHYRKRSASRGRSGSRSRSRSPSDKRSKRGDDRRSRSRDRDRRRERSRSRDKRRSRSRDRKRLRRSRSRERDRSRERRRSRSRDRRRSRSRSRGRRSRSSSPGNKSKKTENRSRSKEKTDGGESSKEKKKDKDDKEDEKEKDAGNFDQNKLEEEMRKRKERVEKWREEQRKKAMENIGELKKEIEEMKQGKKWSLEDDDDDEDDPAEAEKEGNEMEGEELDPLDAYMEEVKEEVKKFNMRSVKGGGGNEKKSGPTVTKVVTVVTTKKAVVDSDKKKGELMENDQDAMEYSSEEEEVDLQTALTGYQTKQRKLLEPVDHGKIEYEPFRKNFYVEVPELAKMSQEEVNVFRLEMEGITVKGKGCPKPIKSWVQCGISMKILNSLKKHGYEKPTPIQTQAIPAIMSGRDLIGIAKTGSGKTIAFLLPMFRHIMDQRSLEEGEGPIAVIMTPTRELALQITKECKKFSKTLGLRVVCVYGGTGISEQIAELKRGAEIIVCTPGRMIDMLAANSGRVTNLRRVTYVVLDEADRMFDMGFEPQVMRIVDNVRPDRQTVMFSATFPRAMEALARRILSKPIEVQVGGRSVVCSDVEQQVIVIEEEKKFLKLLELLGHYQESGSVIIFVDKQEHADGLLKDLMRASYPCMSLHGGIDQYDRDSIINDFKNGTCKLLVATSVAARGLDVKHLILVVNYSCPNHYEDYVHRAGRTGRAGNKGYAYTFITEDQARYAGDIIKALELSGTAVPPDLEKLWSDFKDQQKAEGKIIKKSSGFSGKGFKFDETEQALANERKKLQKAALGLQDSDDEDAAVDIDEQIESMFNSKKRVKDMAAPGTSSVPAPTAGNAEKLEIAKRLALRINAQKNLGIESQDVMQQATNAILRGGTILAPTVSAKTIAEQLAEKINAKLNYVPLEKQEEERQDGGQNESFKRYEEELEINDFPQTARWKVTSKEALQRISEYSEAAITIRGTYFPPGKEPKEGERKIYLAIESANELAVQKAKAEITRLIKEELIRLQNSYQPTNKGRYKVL
probe-labelled cysteine peptide fold change (10 µM): -0.0173 | probe-labelled cysteine peptide fold change (50 µM): 0.231

CSE1L_P55060_344_NLFEDQNTLTSICEK (UniProt P55060)
probe-labelled cysteine peptide fold change (10 µM): -0.186 | probe-labelled cysteine peptide fold change (50 µM): -0.107

DLGAP5_Q15398_129_YRPDMPCFLLSNQNAVK (UniProt Q15398)
probe-labelled cysteine peptide fold change (10 µM): -0.0877 | probe-labelled cysteine peptide fold change (50 µM): -1.31

DIS3L2_Q8IYB7_196_LSVCVSEK (UniProt Q8IYB7)
probe-labelled cysteine peptide fold change (10 µM): -0.124 | probe-labelled cysteine peptide fold change (50 µM): 0.0776

COMP_P49747_371_GDACDDDIDGDR (UniProt P49747)
probe-labelled cysteine peptide fold change (10 µM): -1.61 | probe-labelled cysteine peptide fold change (50 µM): -0.768

DCAF13_Q9NV06_215_FNPIETFLLGSCASDR (UniProt Q9NV06)
probe-labelled cysteine peptide fold change (10 µM): 0.105 | probe-labelled cysteine peptide fold change (50 µM): -0.0461

CRELD2_Q6UXH1_120_SEYPDLFEWFCVK (UniProt Q6UXH1)
UniProt Q6UXH1, sequence (Q6UXH1 whole entry, looked up): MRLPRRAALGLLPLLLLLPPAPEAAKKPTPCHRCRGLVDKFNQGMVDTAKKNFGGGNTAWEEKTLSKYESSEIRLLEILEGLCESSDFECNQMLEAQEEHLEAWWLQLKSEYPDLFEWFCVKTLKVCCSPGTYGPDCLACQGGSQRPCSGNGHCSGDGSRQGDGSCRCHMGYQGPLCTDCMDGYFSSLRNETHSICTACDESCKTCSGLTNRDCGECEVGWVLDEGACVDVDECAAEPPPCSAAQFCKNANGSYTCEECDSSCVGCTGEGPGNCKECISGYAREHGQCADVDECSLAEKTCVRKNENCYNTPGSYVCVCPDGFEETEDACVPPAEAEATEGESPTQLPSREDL
probe-labelled cysteine peptide fold change (10 µM): 0.199 | probe-labelled cysteine peptide fold change (50 µM): -0.0635

CPNE1_Q99829_4+14_AHCVTLVQLSISCDHLIDK (UniProt Q99829)
probe-labelled cysteine peptide fold change (10 µM): -0.148 | probe-labelled cysteine peptide fold change (50 µM): -0.173

COPB1_P53618_248_CIYNLLQSSSPAVKYEAAGTLVTLSSAPTAIK (UniProt P53618)
UniProt P53618, sequence (P53618 whole entry, looked up): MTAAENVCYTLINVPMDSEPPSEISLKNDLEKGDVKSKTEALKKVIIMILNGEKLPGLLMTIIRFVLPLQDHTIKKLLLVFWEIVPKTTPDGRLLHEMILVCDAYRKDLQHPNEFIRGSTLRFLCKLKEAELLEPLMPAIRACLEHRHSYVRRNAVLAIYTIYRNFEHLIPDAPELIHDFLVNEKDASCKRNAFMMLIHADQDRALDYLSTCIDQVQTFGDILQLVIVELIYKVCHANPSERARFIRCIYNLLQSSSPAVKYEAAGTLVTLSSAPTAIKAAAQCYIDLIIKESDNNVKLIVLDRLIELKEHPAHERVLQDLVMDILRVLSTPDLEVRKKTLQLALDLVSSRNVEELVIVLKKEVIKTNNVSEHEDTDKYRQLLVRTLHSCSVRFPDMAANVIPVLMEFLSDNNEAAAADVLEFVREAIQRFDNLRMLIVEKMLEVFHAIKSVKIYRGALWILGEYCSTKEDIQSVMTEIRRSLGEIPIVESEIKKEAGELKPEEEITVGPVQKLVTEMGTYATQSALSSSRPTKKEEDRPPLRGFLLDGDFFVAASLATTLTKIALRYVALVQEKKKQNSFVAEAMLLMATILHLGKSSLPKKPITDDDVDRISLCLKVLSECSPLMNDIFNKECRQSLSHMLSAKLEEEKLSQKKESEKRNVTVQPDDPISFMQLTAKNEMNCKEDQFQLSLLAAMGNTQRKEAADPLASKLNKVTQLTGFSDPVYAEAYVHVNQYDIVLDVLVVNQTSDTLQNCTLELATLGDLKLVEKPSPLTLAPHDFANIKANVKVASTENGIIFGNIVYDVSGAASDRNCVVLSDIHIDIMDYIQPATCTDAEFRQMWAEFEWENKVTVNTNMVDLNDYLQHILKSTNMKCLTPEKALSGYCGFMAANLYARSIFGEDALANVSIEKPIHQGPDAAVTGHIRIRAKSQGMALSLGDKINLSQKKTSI
probe-labelled cysteine peptide fold change (10 µM): 0.0928 | probe-labelled cysteine peptide fold change (50 µM): 0.0416

DNMT1_P26358_1476+1478_GVCSCVEAGK (UniProt P26358)
probe-labelled cysteine peptide fold change (10 µM): -1.56 | probe-labelled cysteine peptide fold change (50 µM): < -5

CMIP_Q8IY22_363_NGCQQPCDR (UniProt Q8IY22)
UniProt Q8IY22, sequence (Q8IY22 whole entry, looked up): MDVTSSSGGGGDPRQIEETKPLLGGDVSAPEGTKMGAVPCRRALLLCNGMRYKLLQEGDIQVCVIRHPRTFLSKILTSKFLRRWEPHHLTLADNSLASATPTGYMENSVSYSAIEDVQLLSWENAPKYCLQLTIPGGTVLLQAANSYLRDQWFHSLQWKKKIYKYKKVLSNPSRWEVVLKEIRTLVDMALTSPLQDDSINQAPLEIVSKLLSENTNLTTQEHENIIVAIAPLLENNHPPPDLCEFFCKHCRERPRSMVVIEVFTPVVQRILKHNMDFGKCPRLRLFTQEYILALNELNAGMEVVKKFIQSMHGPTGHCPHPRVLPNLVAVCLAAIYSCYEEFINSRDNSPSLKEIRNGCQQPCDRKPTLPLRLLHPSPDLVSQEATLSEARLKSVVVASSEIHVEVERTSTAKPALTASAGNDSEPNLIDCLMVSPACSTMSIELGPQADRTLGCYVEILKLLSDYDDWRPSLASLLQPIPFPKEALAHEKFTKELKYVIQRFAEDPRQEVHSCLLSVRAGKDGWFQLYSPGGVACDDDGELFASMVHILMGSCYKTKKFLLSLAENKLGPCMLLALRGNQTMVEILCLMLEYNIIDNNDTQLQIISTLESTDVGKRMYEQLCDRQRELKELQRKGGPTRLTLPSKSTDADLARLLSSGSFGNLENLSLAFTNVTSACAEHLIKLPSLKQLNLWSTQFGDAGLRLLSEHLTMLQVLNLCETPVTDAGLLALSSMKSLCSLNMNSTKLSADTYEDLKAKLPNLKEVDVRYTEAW
probe-labelled cysteine peptide fold change (10 µM): -0.29 | probe-labelled cysteine peptide fold change (50 µM): -1.18

COPE_O14579_212_CSPTLLLLNGQAACHMAQGR (UniProt O14579)
probe-labelled cysteine peptide fold change (10 µM): 0.0619 | probe-labelled cysteine peptide fold change (50 µM): 0.054

COL15A1_P39059_965_GAIFPIPVRPHCK (UniProt P39059)
probe-labelled cysteine peptide fold change (10 µM): -0.0948 | probe-labelled cysteine peptide fold change (50 µM): 0.0369

DDX59_Q5T1V6_453_LFKPPVLVFVDCK (UniProt Q5T1V6)
probe-labelled cysteine peptide fold change (10 µM): -0.33 | probe-labelled cysteine peptide fold change (50 µM): -1.68
